Results: PubChem BioAssay (NCATS)
Results filed as inconclusive are left out. Active and inactive are the calls of the source. Calls come from the whole dose curve; as a rule, active = well fitted inhibition curve with a large enough effect; inconclusive = small, poorly fitted or top-dose-only effect; inactive = flat fitted curve, though single readings scatter.

Target: Dual specificity protein kinase CLK4 (Homo sapiens) (UniProt Q9HAZ1)
Assay: qHTS Assay for Inhibitors of CDC-like Kinase 4 (ADP-Glo Assay) (AID 1771); note: nearly all actives have a fitted effect of over 70% in size
Details: recombinant CLK4, ADP-Glo luminescence; series mostly up to 80 µM; activity change, negative = inhibition: at the top concentration
In short: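 ADP production was read by ADP-Glo luminescence after residual ATP depletion, following 1 h room-temperature reaction of 25 nM Clk4, 1 uM ATP and 100 uM RS peptide with MgCl2, EGTA, DTT and Triton X-100.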
% is set by controls: 0 for no effect and ±100 for the full control effect; potency is the fitted concentration of half-maximal effect.

Dual specificity protein kinase CLK4 (Homo sapiens), sequence (Q9HAZ1 whole entry, looked up): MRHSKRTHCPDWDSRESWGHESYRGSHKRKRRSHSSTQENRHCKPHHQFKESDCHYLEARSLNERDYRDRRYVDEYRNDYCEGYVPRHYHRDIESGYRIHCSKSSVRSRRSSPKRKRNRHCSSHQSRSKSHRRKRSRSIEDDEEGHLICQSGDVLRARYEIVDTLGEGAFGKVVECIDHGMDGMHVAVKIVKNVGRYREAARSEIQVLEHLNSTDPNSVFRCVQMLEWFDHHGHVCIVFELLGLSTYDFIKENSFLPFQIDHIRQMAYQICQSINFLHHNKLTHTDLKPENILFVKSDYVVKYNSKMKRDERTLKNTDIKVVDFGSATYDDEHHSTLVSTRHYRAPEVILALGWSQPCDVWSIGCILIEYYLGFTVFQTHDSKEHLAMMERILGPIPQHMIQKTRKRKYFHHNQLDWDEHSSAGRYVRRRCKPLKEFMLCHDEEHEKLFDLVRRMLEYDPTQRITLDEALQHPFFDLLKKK

Activity change, negative = inhibition, inactive:
CCNc1ncc2nc(-c3cn(C)c4ccccc34)c(=O)n(Cc3ccc(F)cc3)c2n1 -5.26%
N#CCCn1c(=O)c(-c2ccccc2)nc2cnc(Nc3ccccc3)nc21 4.28%
CN(C)c1ncc2nc(-c3cccs3)c(=O)n(-c3ccccc3)c2n1 -14.1%
COc1ccc(-c2nc3cnc(OC)nc3n(C)c2=O)cc1 3.75%
COc1ncc2nc(-c3cccs3)c(=O)n(Cc3ccc(F)cc3)c2n1 -0.263%
COc1cccc(Cn2c(=O)cnc3cnc(OC)nc32)c1 -17%
COCCn1c(=O)c(-c2cccs2)nc2cnc(OC)nc21 -22.5%
COc1ccc(CNc2ccnc(-c3c(C)noc3C)n2)c(OC)c1 -18.7%
COc1cccc(Cn2c(=O)cnc3cnc(OCc4ccccc4)nc32)c1 -26.2%
COc1ccccc1CNc1cc(-c2ccccc2C(F)(F)F)ncn1 -0.283%
COc1cccc(Cn2c(=O)c(-c3cccs3)nc3cnc(OCc4ccccc4)nc32)c1 5.23%
Cc1noc(C)c1-c1nc(Nc2ccc(F)cc2)c2ccccc2n1 -7.28%
COc1ccc(CNc2ccnc(-c3ccccc3OC)n2)c(OC)c1 -9.42%
Cn1c(=O)c(-c2ccc(F)cc2)nc2cnc(N3CCOCC3)nc21 -9.49%
O=c1c(CCc2ccccc2)nc2cnc(N3CCOCC3)nc2n1CCc1ccccc1 14.9%
COc1cccc(Cn2c(=O)c(-c3cccs3)nc3cncnc32)c1 -17.4%
O=c1c(-c2ccc(F)cc2)nc2cncnc2n1-c1ccccc1 -18.7%
O=c1c(-c2ccc(Cl)cc2)nc2cnc(Nc3ccccc3)nc2n1C[C@H]1CCCO1 -3.04%
COc1ccccc1-c1cncnc1NCc1cnc(C)cn1 -6.9%
CN(C)Cc1ccccc1-c1nc(NC2CC2)c2ccccc2n1 -13.4%
CCNc1ncc2nc(-c3ccccc3)c(=O)n(CCOC)c2n1 3.99%
CCNc1ncc2nc(-c3ccc(F)cc3)c(=O)n(C[C@H]3CCCO3)c2n1 -5.87%
Cc1cnc(CNc2nc(-c3ccccc3C(F)(F)F)nc3ccccc23)cn1 -16.1%
CCNc1ncc2nc(-c3cc(F)cc(F)c3)c(=O)n(CCc3ccccc3)c2n1 -27%
c1ccc(CNc2ncncc2-c2cccnc2)cc1 -26.8%
COc1ccc(-c2nc3cnc(OC)nc3n(CCC#N)c2=O)cc1 14.2%
Cc1ccccc1-c1cncnc1NCc1cccnc1 1.56%
COc1ccc(Oc2ncc3nc(-c4cn(C)c5ccccc45)c(=O)n(C)c3n2)cc1 0.598%
COc1ncc2nc(-c3cn(C)c4ccccc34)c(=O)n(CCC#N)c2n1 0.616%

Potency, active:
COc1cccc(-c2nccc(NCc3cccnc3)n2)c1 7.08 µM
Cc1cnc(CNc2ncnc3ccc(-c4ccc5c(c4)OCO5)cc23)cn1 0.398 µM
CNc1nc(-c2c(C)noc2C)nc2ccccc12 20 µM
N#Cc1cccc(-c2nccc(NCc3ccccc3)n2)c1 14.1 µM
c1ccc(CNc2ncncc2-c2ccc3c(c2)OCO3)cc1 7.08 µM
N#Cc1ccccc1-c1ccc2ncnc(NC3CC3)c2c1 5.62 µM
CN(Cc1ccco1)c1ncnc2ccc(-c3ccccc3C#N)cc12 7.08 µM
CS(=O)(=O)Nc1cccc(-c2nccc(Nc3ccc(F)cc3)n2)c1 10 µM
COc1cccc(-c2cc(NCc3ccccc3)ncn2)c1 28.2 µM
N#Cc1cccc(-c2nccc(NCc3cccs3)n2)c1 6.31 µM
CN(C)c1ccc(-c2cncnc2N(C)Cc2ccco2)cc1 17.8 µM

Target: Dual specificity protein kinase CLK4 (Homo sapiens) (UniProt Q9HAZ1)
Assay: qHTS Assay for Inhibitors of CDC-like Kinase 4 (ADP-FP Assay) (AID 1795); note: nearly all actives have a fitted effect of over 60% in size;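 for activity change, negative = inhibition: recombinant human CLK4 phosphorylating RS repeat peptide at 1 µM ATP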
Details: Transcreener ADP fluorescence polarization; series mostly up to 50 µM; activity change, negative = inhibition: at the top concentration
In short: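 Inhibition of ADP formation by 6.25 nM Clk4 is measured using 1 uM ATP and 100 uM RS repeat peptide over one hour. Produced ADP displaces a fluorescent tracer from antibody, lowering polarization.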

Activity change, negative = inhibition, inactive:
CCNc1ncc2nc(-c3cn(C)c4ccccc34)c(=O)n(Cc3ccc(F)cc3)c2n1 7.58%
N#CCCn1c(=O)c(-c2ccccc2)nc2cnc(Nc3ccccc3)nc21 -1.61%
CN(C)c1ncc2nc(-c3cccs3)c(=O)n(-c3ccccc3)c2n1 5.21%
COc1ccc(-c2nc3cnc(OC)nc3n(C)c2=O)cc1 10.2%
COc1ncc2nc(-c3cccs3)c(=O)n(Cc3ccc(F)cc3)c2n1 9.04%
COc1cccc(Cn2c(=O)cnc3cnc(OC)nc32)c1 -2.31%
COCCn1c(=O)c(-c2cccs2)nc2cnc(OC)nc21 -3.91%
COc1ccc(CNc2ccnc(-c3c(C)noc3C)n2)c(OC)c1 8.58%
COc1cccc(Cn2c(=O)cnc3cnc(OCc4ccccc4)nc32)c1 -2.6%
CNc1nc(-c2c(C)noc2C)nc2ccccc12 -25.4%
COc1ccccc1CNc1cc(-c2ccccc2C(F)(F)F)ncn1 11.6%
COc1cccc(Cn2c(=O)c(-c3cccs3)nc3cnc(OCc4ccccc4)nc32)c1 4.75%
Cc1noc(C)c1-c1nc(Nc2ccc(F)cc2)c2ccccc2n1 -5.82%
COc1ccc(CNc2ccnc(-c3ccccc3OC)n2)c(OC)c1 4.9%
Cn1c(=O)c(-c2ccc(F)cc2)nc2cnc(N3CCOCC3)nc21 3.29%
O=c1c(CCc2ccccc2)nc2cnc(N3CCOCC3)nc2n1CCc1ccccc1 7.1%
COc1cccc(Cn2c(=O)c(-c3cccs3)nc3cncnc32)c1 4.44%
O=c1c(-c2ccc(F)cc2)nc2cncnc2n1-c1ccccc1 -2.79%
O=c1c(-c2ccc(Cl)cc2)nc2cnc(Nc3ccccc3)nc2n1C[C@H]1CCCO1 9.41%
COc1ccccc1-c1cncnc1NCc1cnc(C)cn1 9.11%
CN(C)Cc1ccccc1-c1nc(NC2CC2)c2ccccc2n1 2.39%
CCNc1ncc2nc(-c3ccccc3)c(=O)n(CCOC)c2n1 1.84%
CN(Cc1ccco1)c1ncnc2ccc(-c3ccccc3C#N)cc12 -14.1%
CCNc1ncc2nc(-c3ccc(F)cc3)c(=O)n(C[C@H]3CCCO3)c2n1 5.59%
Cc1cnc(CNc2nc(-c3ccccc3C(F)(F)F)nc3ccccc23)cn1 6.28%
CCNc1ncc2nc(-c3cc(F)cc(F)c3)c(=O)n(CCc3ccccc3)c2n1 34.5%
c1ccc(CNc2ncncc2-c2cccnc2)cc1 -2.87%
COc1ccc(-c2nc3cnc(OC)nc3n(CCC#N)c2=O)cc1 8.96%
Cc1ccccc1-c1cncnc1NCc1cccnc1 -1.12%
COc1ccc(Oc2ncc3nc(-c4cn(C)c5ccccc45)c(=O)n(C)c3n2)cc1 8.73%
CN(C)c1ccc(-c2cncnc2N(C)Cc2ccco2)cc1 1.83%
COc1ncc2nc(-c3cn(C)c4ccccc34)c(=O)n(CCC#N)c2n1 2.45%

Potency, active:
COc1cccc(-c2nccc(NCc3cccnc3)n2)c1 6.31 µM
Cc1cnc(CNc2ncnc3ccc(-c4ccc5c(c4)OCO5)cc23)cn1 0.224 µM
N#Cc1cccc(-c2nccc(NCc3ccccc3)n2)c1 15.8 µM
c1ccc(CNc2ncncc2-c2ccc3c(c2)OCO3)cc1 2.51 µM
N#Cc1ccccc1-c1ccc2ncnc(NC3CC3)c2c1 7.08 µM
CS(=O)(=O)Nc1cccc(-c2nccc(Nc3ccc(F)cc3)n2)c1 11.2 µM
COc1cccc(-c2cc(NCc3ccccc3)ncn2)c1 12.6 µM
N#Cc1cccc(-c2nccc(NCc3cccs3)n2)c1 8.91 µM
